Laboratory results published in article PMC6212790, “How bacterial xenogeneic silencer rok distinguishes foreign from self DNA in its resident genome”.
Whole data set: some 33,000 sequences, median “e-score” near -0.038, cut for the highest 2% near 0.33. Shown is part of a subset that was picked to be rich in the highest values.

target: T1, GST-Rok-C97-191 (Bacillus subtilis subsp. subtilis str. …, UniProt O34857 97-191); experiment: protein binding microarray; Rok is a gene silencer of Bacillus subtilis; high values mean tight binding; details: protein: recombinant; tags: GST (pTH5325, pDEST15-Magic modified); dsDNA, one strand shown
T1 sequence: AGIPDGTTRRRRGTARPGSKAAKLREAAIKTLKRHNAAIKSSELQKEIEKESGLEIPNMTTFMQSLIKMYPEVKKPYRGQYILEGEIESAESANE
In short: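 Each has a 25-mer constant primer and a 35-mer variable part from a de Bruijn sequence of order 10, covering every non-palindromic 8-mer at least 32 times (palindromic 16). Preference for each 8-mer is given as a rank-based, unitless enrichment score (E-score). Its range runs from 0.5 (most favored) to −0.5 (most disfavored).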

| Sequence | binding signal [E-score] |
| --- | --- |
| ATAGTGTA | 0.346 |
| AGGGCACA | -0.171 |
| TGGCTGAA | 0.00639 |
| AGACGTGC | -0.045 |
| AGCGTGGA | 0.126 |
| TTACATAA | 0.288 |
| AGAGGTAA | 0.149 |
| ACAAGGAG | -0.167 |
| AATATGTG | 0.199 |
| GTAGAAAC | 0.435 |
| GCTACATA | 0.315 |
| AGGCCTAG | 0.0496 |
| GGGTAATA | 0.272 |
| ATAATTAC | 0.332 |
| CCTGGTTA | 0.0123 |
| GATAGCAA | 0.137 |
| CATCTAAA | 0.111 |
| CTATTGGC | -0.0724 |
| GTCAGGAC | -0.147 |
| AGAATGCG | 0.105 |
| ACCTCGAT | 0.113 |
| GCATCTGA | -0.0514 |
| TAAATCGA | 0.0722 |
| GGCTAGTA | 0.115 |
| CTTTGTAC | 0.249 |

| Sequence | binding signal [E-score] |
| --- | --- |
| ATACATAT | 0.377 |
| AAAAGTAC | 0.279 |
| AATTACCC | 0.185 |
| CTAGAAAA | 0.312 |
| ATTTAGTG | 0.0465 |
| TATAATAA | 0.374 |
| AGCGGCCG | -0.112 |
| TAAGGCAA | 0.0603 |
| AGCTACCA | 0.35 |
| ATACGACC | 0.00262 |
| ATATACCC | 0.127 |
| ACCCACGT | -0.188 |
| GTATACTA | 0.338 |
| ATAAATAC | 0.287 |
| AGTTAGAT | 0.196 |
| CTGCTACC | -0.0872 |
| ATAGCTAT | 0.402 |
| AAGTAGTG | 0.211 |
| AACTAAAT | 0.379 |
| GCCGAATA | 0.0948 |
| GTAGAAAA | 0.384 |
| ATATCTAC | 0.377 |
| ATAAATAA | 0.269 |
| GATTTCTA | 0.357 |
| CCTACTAC | 0.343 |

| Sequence | binding signal [E-score] |
| --- | --- |
| AAGAGTAG | 0.212 |
| AATATATC | 0.424 |
| ACGGACCA | -0.109 |
| ATTACTAC | 0.407 |
| ATGGTAGA | 0.448 |
| TCACTACA | -0.0801 |
| ACAAGCAC | 0.019 |
| AATTTAGT | 0.165 |
| AAAGTCTC | 0.0451 |
| GTTAACTA | 0.376 |
| ATAAGAAT | 0.215 |
| GTCAGAAA | 0.0136 |
| GAAATGGC | -0.16 |
| CATTCGAA | 0.101 |
| GATCTAAC | 0.0254 |
| CTAAGTAA | 0.266 |
| CAAATCTG | -0.15 |
| CAAGTAGA | 0.303 |
| ATCGAGGC | -0.159 |
| ATCTTAGG | -0.016 |
| ATAATTCA | 0.245 |
| GTCTACTA | 0.29 |
| TGACAAAA | 0.0786 |
| CGAAGCTA | 0.0414 |
| TAAGCATA | 0.00925 |

| Sequence | binding signal [E-score] |
| --- | --- |
| TAAGTGCA | 0.0583 |
| ACCTACTC | 0.0493 |
| AAGATATA | 0.347 |
| CTGACATC | -0.162 |
| CTAACTCC | -0.00723 |
| AGTAGAAC | 0.234 |
| ATTAATTA | 0.391 |
| ACGCGGGA | -0.0896 |
| GAGAAATC | 0.0248 |
| AGGTTGCG | -0.0431 |
| ATAGTAAG | 0.278 |
| CAATATTA | 0.204 |
| GGCAGTTA | 0.0872 |
| GTAGCTGA | 0.279 |
| AATTTTTA | 0.167 |
| ATCTAGTA | 0.31 |
| ACTCTACA | 0.108 |
| ATAGTACG | 0.248 |
| CTTATTAC | 0.332 |
| GCTATACA | 0.176 |
| AGTAGTAG | 0.385 |
| AAATTACT | 0.358 |
| ACGACCTA | 0.00188 |
| ACGTATAT | 0.373 |
| AGTAAAAG | 0.267 |

| Sequence | binding signal [E-score] |
| --- | --- |
| CACGATCA | -0.0988 |
| GATTTGTA | 0.176 |
| CCTACTAA | 0.101 |
| CTATATGC | 0.209 |
| ATTACAGC | 0.215 |
| ATTAGGAA | -0.056 |
| GCTGATTA | 0.0269 |
| TATCAATA | 0.331 |
| AAACGTTA | 0.0818 |
| AACGTGGA | 0.103 |
| ACCTACCG | 0.148 |
| ACTATGGA | 0.0778 |
| CATTTCTA | 0.306 |
| ATATAGAA | 0.347 |
| AATACATA | 0.308 |
| AATTTATG | 0.209 |
| CAGAGAGA | -0.071 |
| CGTTTATC | 0.231 |
| CTAGTTGA | 0.2 |
| ATTTTACC | 0.322 |
| CGCGGTAG | 0.00539 |
| CTACTTCA | 0.207 |
| TCTACTAA | 0.342 |
| CAATACTA | 0.217 |
| ATACATAC | 0.338 |

| Sequence | binding signal [E-score] |
| --- | --- |
| AAATATTA | 0.355 |
| AACGTCGC | 0.0434 |
| CATCTACG | -0.0119 |
| GAACTAGC | 0.205 |
| CAACGGCA | -0.159 |
| AACTAATT | 0.344 |
| GTAAAATA | 0.306 |
| ATAGGTAA | 0.225 |
| CAGGCGCC | -0.149 |
| AGCGCCGG | -0.146 |
| AACCTATA | 0.183 |
| GAGAACCC | -0.104 |
| CCAACTCG | -0.0471 |
| AATATTAT | 0.21 |
| CCGTACTC | 0.0243 |
| CATATGTA | 0.36 |
| ACGTACGG | 0.0152 |
| ACAAATAC | 0.266 |
| ATTTTGTA | 0.228 |
| GCGTCCAA | -0.0249 |
| AGTGGTAG | 0.378 |
| CCTGTATA | 0.157 |
| GATAATAC | 0.21 |
| ACTAATTA | 0.444 |
| CTAGCTAG | 0.294 |

| Sequence | binding signal [E-score] |
| --- | --- |
| GCTTTCTA | 0.319 |
| AACAGCGT | -0.0978 |
| CAAGTACA | 0.151 |
| AAGTAGTA | 0.358 |
| AGGTAGTG | -0.0194 |
| TACAGGAA | 0.0535 |
| GCTCACTA | 0.0154 |
| ATACTTAA | 0.00261 |
| AGTTTCTA | 0.389 |
| CTTGAAGA | -0.0244 |
| ACCACTCG | -0.181 |
| CGCAACCG | 0.0123 |
| GGTATAAA | 0.352 |
| ATCGTTTG | -0.0549 |
| GTACTGTA | 0.219 |
| AGTAGGTG | 0.127 |
| AGAAGCTC | -0.0476 |
| AGATAGAT | 0.349 |
| AGAATGCA | 0.038 |
| CCAATTAC | 0.0758 |
| GATAGCTA | 0.367 |
| CCCAGCAG | -0.112 |
| CCTTCTGC | -0.174 |
| GATACTAC | 0.313 |
| GATAAGAC | 0.14 |

| Sequence | binding signal [E-score] |
| --- | --- |
| GTACCATA | 0.362 |
| AAATACGT | 0.343 |
| ACTAGTAA | 0.423 |
| GTCAAGTA | 0.157 |
| AGATATAT | 0.421 |
| TACGTTCA | 0.085 |
| ACCGCCGA | -0.0492 |
| AGGACCGG | -0.171 |
| CAATAAAA | 0.239 |
| ATTCAATG | -0.0215 |
| AAAGTACC | 0.291 |
| AGTATATC | 0.261 |
| CATACTAA | 0.0976 |
| ATTATATG | 0.223 |
| CGAAACCA | -0.131 |
| GATATAAA | 0.34 |
| ACAATATG | 0.146 |
| ACGGTTAT | 0.165 |
| CAAATATA | 0.346 |
| AATCCATG | -0.019 |
| CGACTATA | 0.122 |
| GTACTATA | 0.436 |
| ACTGGGCT | -0.135 |
| ACATTACT | 0.263 |
| CATTTACA | 0.277 |

| Sequence | binding signal [E-score] |
| --- | --- |
| CGTCGCTC | -0.161 |
| TCAGAGCA | -0.143 |
| CTAGCAAC | 0.222 |
| CTACCCGC | -0.0513 |
| AGAGCGAA | -0.138 |
| ATATATCC | 0.268 |
| GTCGGTTA | 0.00256 |
| GAGGTATA | 0.243 |
| CGTAGAAC | 0.207 |
| CTTCTATC | 0.241 |
| CGATAAGC | 0.0146 |
| GTACTTTA | 0.344 |
| AATTTGTA | 0.346 |
| ATCTCTAC | 0.118 |
| CATTTACG | 0.0408 |
| ATACAAAA | 0.276 |
| AGGACTAG | -0.0267 |
| CTAGCCGC | -0.192 |
| ACTAATTG | 0.189 |
| ACGTAAGT | -0.0408 |
| GCAGATTA | 0.028 |
